# PubChem BioAssay AID2585 (National Center for Advancing Translational Sciences (NCATS), 2010)
# The other results are listed elsewhere or left out. Records with an inconclusive call do not appear. Active and inactive are the calls of the source. Calls follow the shape of the dose curve; as a rule, active = well fitted inhibition curve with a large enough effect; inconclusive = small, poorly fitted or top-dose-only effect; inactive = no such curve, though single readings can be large or run the other way.
# Biological target: RecQ-like DNA helicase BLM (Homo sapiens) (UniProt P54132)
# Sequence (P54132 whole entry, looked up): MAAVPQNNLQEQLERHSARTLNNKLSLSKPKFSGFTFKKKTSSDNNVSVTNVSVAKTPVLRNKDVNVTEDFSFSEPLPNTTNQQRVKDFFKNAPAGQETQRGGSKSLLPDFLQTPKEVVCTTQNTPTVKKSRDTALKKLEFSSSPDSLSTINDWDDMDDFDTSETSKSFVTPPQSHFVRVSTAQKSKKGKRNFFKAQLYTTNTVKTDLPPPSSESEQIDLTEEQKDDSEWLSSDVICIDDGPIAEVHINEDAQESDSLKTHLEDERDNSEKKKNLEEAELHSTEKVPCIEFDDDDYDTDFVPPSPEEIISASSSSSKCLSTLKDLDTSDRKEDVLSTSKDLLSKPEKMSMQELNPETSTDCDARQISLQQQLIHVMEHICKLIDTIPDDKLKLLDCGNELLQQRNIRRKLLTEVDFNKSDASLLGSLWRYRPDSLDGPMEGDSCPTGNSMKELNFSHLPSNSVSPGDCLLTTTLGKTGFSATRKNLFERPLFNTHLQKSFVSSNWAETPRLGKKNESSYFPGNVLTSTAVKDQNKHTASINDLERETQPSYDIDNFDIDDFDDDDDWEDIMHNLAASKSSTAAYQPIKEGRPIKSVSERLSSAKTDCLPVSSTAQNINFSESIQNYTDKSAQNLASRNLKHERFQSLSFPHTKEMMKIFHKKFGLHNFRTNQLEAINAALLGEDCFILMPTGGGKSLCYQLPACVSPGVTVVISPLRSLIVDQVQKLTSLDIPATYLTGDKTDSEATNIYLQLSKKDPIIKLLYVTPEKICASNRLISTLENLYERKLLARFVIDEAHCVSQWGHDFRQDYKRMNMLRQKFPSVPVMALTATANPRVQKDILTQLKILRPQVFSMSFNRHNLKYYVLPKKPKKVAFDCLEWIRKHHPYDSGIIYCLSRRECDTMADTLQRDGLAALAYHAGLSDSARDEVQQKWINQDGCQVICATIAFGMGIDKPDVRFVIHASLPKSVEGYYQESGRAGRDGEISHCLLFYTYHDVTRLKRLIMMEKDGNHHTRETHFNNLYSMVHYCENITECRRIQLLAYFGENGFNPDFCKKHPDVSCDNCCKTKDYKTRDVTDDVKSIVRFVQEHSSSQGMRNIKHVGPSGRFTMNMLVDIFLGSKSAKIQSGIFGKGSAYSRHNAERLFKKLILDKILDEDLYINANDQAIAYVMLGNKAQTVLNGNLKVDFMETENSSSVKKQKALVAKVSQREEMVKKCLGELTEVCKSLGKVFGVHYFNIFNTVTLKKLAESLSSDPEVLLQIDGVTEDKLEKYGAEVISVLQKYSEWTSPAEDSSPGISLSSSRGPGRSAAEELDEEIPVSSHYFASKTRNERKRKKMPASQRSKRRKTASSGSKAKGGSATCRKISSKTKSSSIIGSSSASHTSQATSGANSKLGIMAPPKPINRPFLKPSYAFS
# Experiment: qHTS Confirmation Assay for Inhibitors of Bloom's syndrome helicase (BLM); also: nearly all actives have a fitted effect of over 45% in size
# Settings: BLM DNA unwinding, fluorescence quenching, biochemical
# Text: Survival of cells and the faithful propagation of the genome depend on elaborate mechanisms of detecting and repairing DNA damage. Treatment of advanced cancer relies on radiation therapy or chemotherapy, which kill cancer cells by causing extensive DNA damage. It is often found, that cancer cells develop resistance to therapy through enhanced activity of DNA repair functions; this has led to an increased interest in developing drugs that interfere with DNA repair, which could sensitize cancer cells to conventional therapy. This validation qHTS assay pertains to human BLM, which is important in resolving abnormal DNA structures formed during replication or homologous recombination. Shutting down the expression of BLM leads to chromosomal instability and higher radiation sensitivity in cultured cells. The validation assay was a fluorescence quenching based kinetic qHTS for BLM Helicase DNA unwinding. The activity was measured as ATP-dependent separation of a 20-bp DNA duplex extended by 30-nt single-stranded tails (forked duplex). The forked DNA substrate was tagged with rhodamine fluorophore (carboxytetramethyl rhodamine, TAMRA) and BHQ-2 (Black Hole Quencher 2) dark quencher. Strand separation results in an increase in the fluorescence of TAMRA (excitation 525 nm, emission 598 nm). […]
# Potency is read from the fitted curve at half-maximal effect.
structure (smiles),measurement,value
O=C(O)c1cc[c]([Sb](=[O])([OH])[OH])cc1[N+](=O)[O-],Potency,8.57 µM (active)
